High-throughput results deposited in PubChem by National Center for Advancing Translational Sciences (NCATS).
HT1080-NT tox = kills 2HG-producing HT-1080-NT fibrosarcoma cells; HT-1080-NT fibrosarcoma viability, CellTiter-Glo ATP luminescence, 48 h; actives 1.6% (n = 360,000); Potency, µM (doses to about 46.1 µM), for the others: top-dose activity, negative = less viability, actives largely listed as cytotoxic;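 note: NT is the 2HG producing partner of a matched IDH1 knockdown line; potency is the fitted concentration of half-maximal effect; 0% = DMSO-treated cells and -100% = media-only wells without cells; nearly all actives have a fitted effect of over 55% in size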
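Viability of the 2HG-overproducing fibrosarcoma line after 48 hours of compound exposure at 37 degrees C was determined by luminescence with CellTiter-Glo, and concentration-effect curves were then fitted and categorized.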
HT1080 IDH1KD tx = kills HT-1080 cells with IDH1 knockdown. Potency, µM (highest dose often 46.1 µM), without a hit: at the highest dose activity, negative = toxicity, most hits filed as cytotoxic. HT-1080 IDH1 knockdown viability, ATP luminescence, 48 h. actives 2% (n = 360,000);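 note: potency is the fitted concentration of half-maximal effect; 0% = DMSO wells and -100% = cell-free medium wells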
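HT-1080-IDH1KD cells (IDH1 knocked down), 750/well in RPMI with 5% FBS, treated with compound 48 h at 37 degrees C. Viability by CellTiter-Glo luminescence, normalised to DMSO and no-cell wells; concentration-response curves classed.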
TDP1 cell noCPT = qHTS for Inhibitors of human tyrosyl-DNA phosphodiesterase 1 (TDP1): qHTS in cells in absence of CPT; DT40 Tdp1-/- hTDP1 cells, no CPT, ATP luminescence, 48 h; Potency, µM (highest dose often 46.2 µM), inactives show at the highest dose activity change, negative = growth inhibition, most hits filed as inhibitors; actives 15% (n = 420,000); AID 686978, 2013; note: potency is the fitted concentration of half-maximal effect; nearly all actives have a fitted effect of over 55% in size
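Growth kinetics read by CellTiter-Glo luminescence after ≥48 hr at 37 °C. Cells: DT40 Tdp1-/- stably carrying human TDP1, 400 per well, compound exposure in the absence of CPT (DMSO vehicle).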
ALOX12 inh = ALOX12 (human) lipoxygenase inhibition | P18054 | purified 12hLO, xylenol orange hydroperoxide absorbance | Potency, µM (doses to about 108 µM), for the others: at the top dose activity change, negative = inhibition, hits mostly inhibitors | actives 1.1% (n = 580,000) | AID 1671190; note: potency is the fitted concentration of half-maximal effect
Target sequence (P18054 whole entry, looked up): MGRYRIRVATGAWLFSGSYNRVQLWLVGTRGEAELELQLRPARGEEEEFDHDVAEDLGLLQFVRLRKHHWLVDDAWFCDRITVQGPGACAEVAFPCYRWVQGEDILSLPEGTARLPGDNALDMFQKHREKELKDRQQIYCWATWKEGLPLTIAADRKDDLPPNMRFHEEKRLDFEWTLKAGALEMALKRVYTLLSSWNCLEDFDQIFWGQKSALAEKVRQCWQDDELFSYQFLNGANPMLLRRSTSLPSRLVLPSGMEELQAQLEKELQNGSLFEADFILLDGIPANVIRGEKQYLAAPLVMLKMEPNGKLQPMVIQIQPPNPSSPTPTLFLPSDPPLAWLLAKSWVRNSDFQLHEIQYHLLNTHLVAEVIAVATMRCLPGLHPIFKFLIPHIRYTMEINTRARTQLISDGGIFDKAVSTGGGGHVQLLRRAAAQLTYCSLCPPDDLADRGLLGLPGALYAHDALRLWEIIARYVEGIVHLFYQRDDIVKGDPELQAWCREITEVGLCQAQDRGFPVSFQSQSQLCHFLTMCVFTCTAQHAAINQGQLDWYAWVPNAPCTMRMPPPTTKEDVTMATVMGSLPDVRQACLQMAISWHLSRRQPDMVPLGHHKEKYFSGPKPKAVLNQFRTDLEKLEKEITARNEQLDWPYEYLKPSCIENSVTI
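Hydroperoxide product was detected by ferrous iron/xylenol orange as the 573 to 405 nm absorbance ratio. Arachidonic acid at 40 uM (final) was turned over for 30 min at room temperature by 150 nM human 12hLO, pH 7.0 Hepes buffer, after 15 min compound preincubation.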
IL1B secr inh = inhibitors of inflammasome signaling (IL-1 beta secretion). actives 4.7% (n = 360,000). AID 743279. THP-1 LPS/ATP IL-1B secretion, AlphaLISA, 16 h; stronger effect = lower value. activity change, % at 57.5 µM; in the data active = activity change below about -50%; inconclusive = mostly about -30% to -49%
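Secreted IL-1B measured by AlphaLISA bead assay after 16 h compound exposure of THP-1 cells; compounds (final up to 57.5 uM) added 1 h before LPS (250 ng/mL) and ATP (1.25 mM) stimulation; lower signal means less secretion.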
DT40 TDP1 CPT = growth inhibition of DT40 Tdp1-/-;hTDP1 cells with camptothecin (screen for TDP1 inhibitors) | chicken DT40 Tdp1-/-;hTDP1 cells + 20 nM CPT, ATP luminescence, 48 h | Potency, µM (highest dose often 46.2 µM), for the others: at the top dose activity change, negative = growth inhibition, hits mostly inhibitors | actives 12% (n = 420,000) | AID 686979; note: potency is the fitted concentration of half-maximal effect; nearly all actives have a fitted effect of over 55% in size
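Chicken DT40 Tdp1-/- cells complemented with human TDP1, 400 cells/well, exposed to compounds plus 20 nM camptothecin for at least 48 h at 37 C; viability read as ATP content by CellTiter-Glo luminescence.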
An asterisk follows results filed as active; u = inconclusive; x = no result given; [ ] = another dose, or the depositor's remark. The sample as a whole holds a higher share of hits than the screen did. Unless noted, calls come from the whole dose curve; as a rule, active = well fitted curve in the direction sought with a large enough effect; inconclusive = small, poorly fitted or top-dose-only effect, or another doubt; inactive = no such curve, though single readings can be large; an effect the other way counts as inactive or inconclusive. Unless noted, % is set by controls: 0 for no effect and ±100 for the full control effect.

SMILES	HT1080-NT tox	HT1080 IDH1KD tx	TDP1 cell noCPT	ALOX12 inh	IL1B secr inh	DT40 TDP1 CPT
O=C(NC1CCN(Cc2ccc3ccccc3c2)CC1)c1ccccc1	-4%	6%	18µM*	u	-16	18µM*
CCOC(=O)c1ccc(N2CCN(C(C)=O)CC2)c(NC(=O)c2ccc3ccccc3c2)c1	x	x	x	-38%	x	x
Cc1cc(C)c2c(=O)n3c(nc2c1)C(Cc1ccccc1)NC(=O)c1cccnc1-3 (stereo not given)	-27%	u	21µM*	u	-26	u
Cc1cc(C)c(C)c(S(=O)(=O)Nc2ccc3cn[nH]c3c2)c1C	-20%	-27%	21µM*	4%	6	u
CN(C)S(=O)(=O)c1ccc(C(=O)N2CCCc3ccccc32)cc1	x	x	x	-35%	x	x
CCn1c(COc2ccc(Cl)cc2Cl)nc2ccccc21	x	x	u	-27%	x	u
Cc1ccc(NC(=S)NNC(=S)NNc2ccccc2)cc1C	0%	-4%	23µM*	40µM*	-13	-6%
COc1cccc(NS(=O)(=O)c2ccc3c(c2)N(C(C)=O)CCO3)c1	-6%	0%	-24%	6%	31	u
COC(=O)/C=C1\OC(C2CC2)c2ccccc21 (stereo not given)	7%	9%	16µM*	-16%	17	8.2µM*
CCOc1ccc(C(C(=O)NC2CCCC2)N(C(=O)c2snc(C(N)=O)c2N)c2cccc(O)c2)cc1 (stereo not given)	-12%	-8%	16µM*	-11%	-6	u
Nc1nonc1-n1nnc(C(=O)N/N=C/c2ccc(Br)cc2)c1CSC1=NCCS1	-11%	u	26µM*	36%	-102*	u
O=C(NC1CCCC1)c1cc(-c2ccc(Cl)cc2)nc2ccccc12	x	x	x	-8%	x	x
Cc1c(C(=O)c2ccccc2)c2ccccn2c1CCC#N	-3%	2%	30%	u	-5	-2%
CN1C(=O)C(c2ccccc2)CC12CCN(C(=O)c1ccccc1F)CC2 (stereo not given)	x	x	x	50%	x	x
COc1cccc(Nc2nc(CN3CCOCC3)nc3sc4c(c23)CCCC4)c1	-2%	-1%	21µM*	9%	u	16µM*
CC1CCN(S(=O)(=O)c2ccc3c(c2)oc(=O)n3CC(=O)N2CCCCC2)CC1	x	x	0%	2%	x	9%
NS(=O)(=O)c1ccc(N/N=C/c2ccc(-c3ccccc3Br)o2)c([N+](=O)[O-])c1	x	x	x	6%	x	x
Cc1ccc(C(C)NS(=O)(=O)Cc2ccc(F)cc2)o1 (stereo not given)	x	x	x	7%	x	x
O=C(CSc1ccc(Cl)cc1)Nc1ccc(NC(=O)c2ccco2)cc1	20%	2%	-10%	-8%	-11	-1%
CCOCC(=O)N1CCC(Nc2cccn3ncnc23)CC1	x	x	x	44%	x	x
CC1CCN(C(=O)c2ccccc2NC(=O)c2nsc3ccccc23)CC1	x	x	-24%	-17%	x	-20%
COc1ccc(-c2cc3ccccc3oc2=O)cc1NC(=O)c1ccc([N+](=O)[O-])o1	-11%	u	15µM*	-16%	-9	21µM*
CCc1ccc(C2=Nn3c(nnc3-c3cccs3)SC2)cc1	-22%	u	21µM*	u	-6	u
CCNC(=O)C1(C)CCN1CCC(=O)c1ccc(Br)cc1 (stereo not given)	14%	5%	16µM*	-12%	0	21µM*
O=C(COC(=O)c1n[nH]c2ccccc12)Nc1ccccc1	-1%	24%	-8%	-1%	-11	8%
SMILES	HT1080-NT tox	HT1080 IDH1KD tx	TDP1 cell noCPT	ALOX12 inh	IL1B secr inh	DT40 TDP1 CPT
CCCOc1ccc(F)cc1-c1cc(C(=O)NCc2ccc(C(F)(F)F)cc2)[nH]n1	u	u	16µM*	x	-8	u
CCCOc1ccc(C(=O)NC(=S)Nc2nc3ccccc3s2)cc1	3%	25%	-13%	u	34	6%
COc1ccccc1Cc1nnc(NC(=O)c2c(OC)cccc2OC)s1	x	x	x	-4%	x	x
Cc1ccc(-c2cc(C(F)F)n3ncc(C(=O)NN4CCCCC4)c3n2)cc1	23%	3%	23µM*	-3%	3	21µM*
COc1ccc(C2CC(=O)C(c3ccc(C(C)=O)cc3)=CN2Cc2ccccc2)cc1 (stereo not given)	x	x	x	-15%	x	x
CCCCc1c(-c2ccccc2OC)ncn1CCc1ccccc1Cl	u	u	15µM*	-66%	-62*	7.3µM*
O=C(NCc1ccc(F)c(F)c1)c1cnc(N2CCN(Cc3ccccc3)C2=O)s1	x	x	x	0%	x	x
Cc1cc(C)nc(SC2CC(=O)N(c3ccc(C)c(C)c3)C2=O)n1 (stereo not given)	u	16µM*	15µM*	10%	64	u
CCCCNC(=O)c1cccc(-n2cnc3cccnc32)c1C	x	x	u	-17%	x	u
CCOC(=O)c1cccc(NC(=O)c2cnn(-c3ccccc3)c2-n2cccc2)c1	x	x	21µM*	-8%	x	26µM*
CCc1cc(C(=O)NNC(=O)CCl)sc1C	-25%	-12%	u	23%	-28	15µM*
O=C(COc1ccccc1Cl)NCC1(N2CCOCC2)CCCCC1	x	x	15µM*	u	x	21µM*
